Data as given in PubChem BioAssay (EPA / NIEHS).
The source made the active and inactive calls. How the source made its calls: active means hit-call score of the fitted dose curve at least 0.9, where 1 is the maximum; inactive means score below 0.9.

Assays:
Conditions in all cases: mRNA level, 48 h; actives raise or lower the signal
[1] = read-out: Glutamate-cysteine ligase regulatory (GCLM), GCLM (gene 2730); assay: LTEA_HepaRG_GCLM: Life Technologies and Expression Analysis (LTEA) Assay for Glutamate-cysteine ligase regulatory (GCLM) using HepaRG (AID 2283500)
Summary of the method: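 HepaRG, 48 h dosing, 100 uM top, half-log x8, 0.5% DMSO vehicle. Readout: GCLM mRNA by TaqMan qRT-PCR, housekeeping-normalized (ACTB/GAPDH/POLR2A). Curves fit bidirectionally vs DMSO baseline.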

[2] = read-out: Glutathione S-transferase M3 (GSTM3), GSTM3 (gene 2947); assay: LTEA_HepaRG_GSTM3: Life Technologies and Expression Analysis (LTEA) Assay for Glutathione S-transferase M3 (GSTM3) using HepaRG (AID 2283501)
Summary of the method: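 GSTM3 transcript levels came from Fluidigm TaqMan qRT-PCR normalized to three housekeeping genes, fitted in both directions against DMSO. HepaRG cultures received chemicals for 48 h in serum-free induction medium (0.5% DMSO), 8 half-log concentrations up to 100 uM, duplicate.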

[3] = read-out: Heat shock 70 kDa protein 1 (HSPA1A), gene 3303; assay: LTEA_HepaRG_HSPA1A: Life Technologies and Expression Analysis (LTEA) Assay for Heat shock 70 kDa protein 1 (HSPA1A) using HepaRG (AID 2283502)
Summary of the method: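 HepaRG, 48 h exposure, 8-pt half-log CRC from 100 uM in 0.5% DMSO, duplicates. Readout: TaqMan qRT-PCR of HSPA1A mRNA, housekeeping-normalized (ACTB/GAPDH/POLR2A). Bidirectional fit vs 0.5% DMSO baseline.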

[4] = read-out: 3-Hydroxy-3-Methylglutaryl-CoA Synthase 2 (HMGCS2), HMGCS2 (gene 3158); assay: LTEA_HepaRG_HMGCS2: Life Technologies and Expression Analysis (LTEA) Assay for 3-Hydroxy-3-Methylglutaryl-CoA Synthase 2 (HMGCS2) using HepaRG (AID 2283504)
Summary of the method: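 Readout is HMGCS2 transcript by qRT-PCR, housekeeping-normalised (ACTB/GAPDH/POLR2A) and fitted bidirectionally against 0.5% DMSO. Differentiated HepaRG cells received chemicals 48 h, duplicate wells, eight half-log concentrations topping at 100 uM.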

HGF (gene 3082) = assay: LTEA_HepaRG_HGF: Life Technologies and Expression Analysis (LTEA) Assay for Hepatocyte Growth Facto (HGF) using HepaRG (AID 2283505)
Summary of the method: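 HGF transcript was quantified by TaqMan qRT-PCR against three housekeeping genes after 48 h treatment of HepaRG cells. Exposure ran in duplicate over eight half-log steps topping at 100 uM in 0.5% DMSO vehicle.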

[5] = read-out: Insulin Like Growth Factor 1 (IGF1), IGF1 (gene 3479); assay: LTEA_HepaRG_IGF1: Life Technologies and Expression Analysis (LTEA) Assay for Insulin Like Growth Factor 1 (IGF1) using HepaRG (AID 2283506)
Summary of the method: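 qRT-PCR readout of IGF1 mRNA, normalized to three housekeeping genes, after 48 h chemical exposure of HepaRG cells. Concentrations: 8-point half-log series, top 100 uM, 0.5% DMSO vehicle. Gain or loss fitted against DMSO baseline.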

[6] = read-out: Intercellular Adhesion Molecule 1 (ICAM1), ICAM1 (gene 3383); assay: LTEA_HepaRG_ICAM1: Life Technologies and Expression Analysis (LTEA) Assay for Intercellular Adhesion Molecule 1 (ICAM1) using HepaRG (AID 2283507)
Summary of the method: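 ICAM1 transcript levels measured by qRT-PCR, normalized to three housekeeping genes (ACTB, GAPDH, POLR2A), after 48 h chemical exposure of HepaRG cells. Duplicate eight-point half-log series from 100 uM in 0.5% DMSO; gain or loss fitted against vehicle.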

[7] = read-out: Insulin-like growth factor-binding protein 1 (IGFBP1), IGFBP1 (gene 3484); assay: LTEA_HepaRG_IGFBP1: Life Technologies and Expression Analysis (LTEA) Assay for Insulin-like growth factor-binding protein 1 (IGFBP1) using HepaRG (AID 2283508)
Summary of the method: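 Read-out is qRT-PCR transcript level normalized to three housekeeping genes, fitted in both directions against 0.5% DMSO. Differentiated HepaRG cells received eight half-log concentrations (top 100 uM) in duplicate for 48 h in serum-free induction medium.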

[8] = read-out: Interleukin 6 (IL6), IL6 (gene 3569); assay: LTEA_HepaRG_IL6: Life Technologies and Expression Analysis (LTEA) Assay for Interleukin 6 (IL6) using HepaRG (AID 2283509)
Summary of the method: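 qRT-PCR read-out of IL6 transcript, normalized to three housekeeping genes, after 48 h chemical exposure of HepaRG cells; 8-point half-log series, top 100 uM, 0.5% DMSO vehicle. Bidirectional curve fitting against DMSO baseline.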

[9] = read-out: Interleukin 6 Receptor (IL6R), IL6R (gene 3570); assay: LTEA_HepaRG_IL6R: Life Technologies and Expression Analysis (LTEA) Assay for Interleukin 6 Receptor (IL6R) using HepaRG (AID 2283510);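 on AC50: differentiated human HepaRG liver cells in serum-free induction medium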
Summary of the method: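 HepaRG, 48 h exposure, 8-pt half-log series, top 100 uM, 0.5% DMSO vehicle, duplicates. Read-out: TaqMan qRT-PCR of IL6R transcript, housekeeping-gene normalized. Gain or loss fitted relative to DMSO baseline.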

[10] = read-out: Potassium channel subfamily K member 1 (KCNK1), KCNK1 (gene 3775); assay: LTEA_HepaRG_KCNK1: Life Technologies and Expression Analysis (LTEA) Assay for Potassium channel subfamily K member 1 (KCNK1) using HepaRG (AID 2283511)
Summary of the method: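 HepaRG, 48 h exposure, 8-pt half-log series top 100 uM, 0.5% DMSO vehicle, duplicates. Readout: KCNK1 transcript by qRT-PCR (Fluidigm array), housekeeping-normalized; bidirectional curve fit relative to DMSO baseline.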

[11] = read-out: JUN Transcription Factor, JUN (gene 3725); assay: LTEA_HepaRG_JUN: Life Technologies and Expression Analysis (LTEA) Assay for JUN Transcription Factor using HepaRG (AID 2283513)
Summary of the method: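 HepaRG, 48 h exposure, 8-pt half-log series top 100 uM, 0.5% DMSO, duplicate. JUN mRNA by qRT-PCR (Fluidigm), housekeeping-normalized (ACTB/GAPDH/POLR2A); bidirectional curve fit vs DMSO baseline.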

[12] = read-out: Lipase C (LIPC), LIPC (gene 3990); assay: LTEA_HepaRG_LIPC: Life Technologies and Expression Analysis (LTEA) Assay for Lipase C (LIPC) using HepaRG (AID 2283514)
Summary of the method: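 HepaRG, 48 h exposure, 8-pt half-log series from 100 uM in 0.5% DMSO, duplicates. Readout: LIPC mRNA by Fluidigm qRT-PCR, housekeeping-normalized (ACTB/GAPDH/POLR2A). Gain or loss fitted bidirectionally against DMSO baseline.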

[13] = read-out: Lipoprotein lipase (LPL), LPL (gene 4023); assay: LTEA_HepaRG_LPL: Life Technologies and Expression Analysis (LTEA) Assay for Lipoprotein lipase (LPL) using HepaRG (AID 2283515)
Summary of the method: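 HepaRG, 48 h exposure, 8-pt half-log dilutions from 100 uM, 0.5% DMSO vehicle, duplicates; qRT-PCR (Fluidigm array) of LPL mRNA vs housekeeping genes; bidirectional curve fit relative to DMSO baseline.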

[14] = read-out: MicroRNA 122 (MIR122), gene 406906; assay: LTEA_HepaRG_MIR122: Life Technologies and Expression Analysis (LTEA) Assay for MicroRNA 122 (MIR122) using HepaRG (AID 2283516); further: the transcript read is the microRNA miR-122
Summary of the method: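 qRT-PCR read-out (TaqMan, Fluidigm array), normalized to three housekeeping genes; HepaRG cells dosed 48 h at 8 concentrations up to 100 uM in 0.5% DMSO, duplicate; gain or loss fitted against DMSO baseline.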

[15] = read-out: matrix metalloproteinase-10 (MMP10), MMP10 (gene 4319); assay: LTEA_HepaRG_MMP10: Life Technologies and Expression Analysis (LTEA) Assay for matrix metalloproteinase-10 (MMP10) using HepaRG (AID 2283517)
Summary of the method: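 Transcript levels come from Fluidigm qRT-PCR normalized to three housekeeping genes, with curves fitted bidirectionally against 0.5% DMSO. Human HepaRG cells were dosed for 48 hours at concentrations up to 100 uM.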

MYC, MYC (gene 4609) = assay: LTEA_HepaRG_MYC: Life Technologies and Expression Analysis (LTEA) Assay for MYC using HepaRG (AID 2283518)
Summary of the method: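 MYC transcript changes, up or down relative to 0.5% DMSO, from TaqMan qRT-PCR normalized to three housekeeping genes. Human HepaRG cultures received chemicals for 48 h at eight half-log concentrations up to 100 uM, in duplicate.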

[16] = read-out: matrix metalloproteinase-3 (MMP3), MMP3 (gene 4314); assay: LTEA_HepaRG_MMP3: Life Technologies and Expression Analysis (LTEA) Assay for matrix metalloproteinase-3 (MMP3) using HepaRG (AID 2283519)
Summary of the method: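 qRT-PCR read-out of MMP3 mRNA (normalised to three housekeeping genes) in HepaRG liver cells after 48 h chemical exposure; 8-point half-log series, top 100 uM, 0.5% DMSO vehicle. Bidirectional curve fitting against DMSO baseline.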

Measured: AC50

CNC(=O)CSP(=S)(OC)OC
inactive: [1] | [2] | [3] | [4] | HGF (gene 3082) | [5] | [6] | [7] | [8] | [9] | [10] | [11] | [12] | [13] | [14] | [15] | MYC, MYC (gene 4609) | [16]

COP(=S)(OC)Oc1ccc([N+](=O)[O-])cc1
inactive: [1] | [3] | [4] | HGF (gene 3082) | [5] | [6] | [7] | [8] | [9] | [10] | [11] | [12] | [13] | [14] | [15] | MYC, MYC (gene 4609) | [16]

N#CN
inactive: [1] | [3] | [4] | HGF (gene 3082) | [5] | [6] | [7] | [8] | [9] | [10] | [11] | [12] | [13] | [14] | [15] | MYC, MYC (gene 4609) | [16]

CCN(CC)C(=O)SCc1ccc(Cl)cc1
inactive: [1] | [3] | [4] | HGF (gene 3082) | [5] | [6] | [7] | [8] | [9] | [10] | [11] | [12] | [13] | [14] | [15] | MYC, MYC (gene 4609) | [16]

CCOCN(C(=O)CCl)c1c(C)cccc1CC
inactive: [1] | [3] | HGF (gene 3082) | [6] | [8] | [10] | [11] | [13] | [15] | MYC, MYC (gene 4609) | [16]
active: [4] 81.2 µM | [5] 76.4 µM | [7] 63 µM | [9] 50 µM | [12] 88.4 µM | [14] 50 µM

CCCN(CCC)c1c([N+](=O)[O-])cc(C(F)(F)F)cc1[N+](=O)[O-]
inactive: [1] | [3] | [4] | HGF (gene 3082) | [5] | [6] | [7] | [8] | [9] | [10] | [11] | [12] | [13] | [14] | [15] | MYC, MYC (gene 4609) | [16]

CCC(C)Nc1c([N+](=O)[O-])cc(C(C)(C)C)cc1[N+](=O)[O-] (centres undefined)
active: [4] 50 µM | [5] 48 µM
inactive: [1] | [3] | HGF (gene 3082) | [6] | [7] | [8] | [9] | [10] | [11] | [12] | [13] | [14] | [15] | MYC, MYC (gene 4609) | [16]

CCCN(CCOc1c(Cl)cc(Cl)cc1Cl)C(=O)n1ccnc1
active: [1] 13.4 µM | [4] 29.7 µM | [5] 24.4 µM | [6] 50 µM | [7] 24.4 µM | [8] 36.5 µM | [9] 87.1 µM | [10] 62 µM | [11] 50 µM | [12] 44.3 µM | [13] 25.7 µM | [14] 11.7 µM | [15] 57.8 µM | MYC, MYC (gene 4609) 39.5 µM | [16] 80.2 µM
inactive: [3] | HGF (gene 3082)

CC1(c2ccc(Oc3ccccc3)cc2)OC(=O)N(Nc2ccccc2)C1=O (centres undefined)
active: [1] 9.75 µM | [3] 80.5 µM | [4] 12.5 µM | [5] 8.33 µM | [6] 13.3 µM | [7] 13.4 µM | [8] 21.1 µM | [10] 26.3 µM | [11] 33.5 µM | [12] 21.5 µM | [13] 12.3 µM | [14] 10.6 µM | [15] 26.1 µM | MYC, MYC (gene 4609) 10.2 µM | [16] 10.6 µM
inactive: HGF (gene 3082) | [9]

O=C(Nc1ccccc1)Nc1cnns1
active: [1] 80.3 µM | [4] 73.7 µM | [5] 50 µM | [7] 83.5 µM | [12] 76.9 µM | [13] 81.5 µM | [14] 69.2 µM | MYC, MYC (gene 4609) 87.7 µM | [16] 91.2 µM
inactive: [3] | HGF (gene 3082) | [6] | [9] | [10] | [11] | [15]

O=[N+]([O-])c1c(Cl)c(Cl)c(Cl)c(Cl)c1Cl
active: [5] 50 µM | [8] 9.92 µM | [16] 50 µM
inactive: [1] | [3] | [4] | HGF (gene 3082) | [6] | [7] | [9] | [10] | [11] | [12] | [13] | [14] | [15] | MYC, MYC (gene 4609)

Clc1ccccc1-c1nnc(-c2ccccc2Cl)nn1
active: [1] 23 µM
inactive: [3] | [4] | HGF (gene 3082) | [5] | [6] | [7] | [8] | [9] | [10] | [11] | [12] | [13] | [14] | [15] | MYC, MYC (gene 4609) | [16]
